These results are taken from ChEMBL document CHEMBL3988442, “University of Dundee, Small-Polar-MMV Screening Library” (2021).

What all share (design): scale not given: direction of the effect not stated beside the values
In assay [1] the target is Protein translocase subunit SecA (Escherichia coli (strain K12)) (UniProt P10408). In words: Assay to Identify E. coli SecA ATPase Inhibitors. The format is functional. The note with it: 30 µM.
Assay [2] deals with T1, Ubiquitin-activating enzyme e1, putative (Leishmania donovani (strain BPK282A1)) (UniProt E9BSI1).
T1 sequence (whole entry): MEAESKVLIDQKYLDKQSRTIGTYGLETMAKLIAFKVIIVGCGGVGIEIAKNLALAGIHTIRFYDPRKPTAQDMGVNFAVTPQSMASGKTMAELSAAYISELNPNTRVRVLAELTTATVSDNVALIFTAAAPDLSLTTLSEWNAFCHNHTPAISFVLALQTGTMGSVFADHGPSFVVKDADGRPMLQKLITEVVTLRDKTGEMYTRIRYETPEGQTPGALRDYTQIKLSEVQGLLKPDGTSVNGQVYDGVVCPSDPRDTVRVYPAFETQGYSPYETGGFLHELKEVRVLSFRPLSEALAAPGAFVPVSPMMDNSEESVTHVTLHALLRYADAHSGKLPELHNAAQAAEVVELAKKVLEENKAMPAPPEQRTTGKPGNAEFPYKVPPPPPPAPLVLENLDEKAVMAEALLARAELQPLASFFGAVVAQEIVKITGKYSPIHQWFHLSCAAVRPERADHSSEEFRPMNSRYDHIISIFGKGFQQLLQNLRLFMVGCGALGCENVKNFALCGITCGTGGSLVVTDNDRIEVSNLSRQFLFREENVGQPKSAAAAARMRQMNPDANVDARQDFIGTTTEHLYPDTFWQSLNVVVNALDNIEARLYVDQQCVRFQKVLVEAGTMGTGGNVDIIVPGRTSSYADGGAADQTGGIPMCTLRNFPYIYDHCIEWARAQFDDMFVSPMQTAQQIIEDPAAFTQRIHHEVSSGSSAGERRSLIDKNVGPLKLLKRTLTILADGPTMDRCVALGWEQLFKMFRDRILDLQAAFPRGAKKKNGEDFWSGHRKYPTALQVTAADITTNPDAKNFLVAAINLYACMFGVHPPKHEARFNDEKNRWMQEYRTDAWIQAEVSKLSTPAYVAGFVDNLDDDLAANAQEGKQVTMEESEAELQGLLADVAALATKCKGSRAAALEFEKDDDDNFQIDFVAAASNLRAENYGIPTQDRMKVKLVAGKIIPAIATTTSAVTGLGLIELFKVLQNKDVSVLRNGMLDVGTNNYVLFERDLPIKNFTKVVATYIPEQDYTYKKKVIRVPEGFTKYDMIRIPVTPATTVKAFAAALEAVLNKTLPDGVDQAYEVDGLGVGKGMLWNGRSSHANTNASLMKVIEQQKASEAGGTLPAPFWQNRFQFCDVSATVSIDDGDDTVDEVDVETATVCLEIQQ
In words: Leishmania donovani Ubiquitin Activating Enzyme (LdE1). The format is functional. As to conditions: 30 µM.

In assay [3] the target is Sialic acid-binding Ig-like lectin 9 (Homo sapiens) (UniProt Q9Y336). The experiment in a line: Hs-Siglec9 ALPHAscreen SOP 20170721. The note with it: 10 µM.
Chain of Sialic acid-binding Ig-like lectin 9 (Homo sapiens) (Q9Y336 whole entry): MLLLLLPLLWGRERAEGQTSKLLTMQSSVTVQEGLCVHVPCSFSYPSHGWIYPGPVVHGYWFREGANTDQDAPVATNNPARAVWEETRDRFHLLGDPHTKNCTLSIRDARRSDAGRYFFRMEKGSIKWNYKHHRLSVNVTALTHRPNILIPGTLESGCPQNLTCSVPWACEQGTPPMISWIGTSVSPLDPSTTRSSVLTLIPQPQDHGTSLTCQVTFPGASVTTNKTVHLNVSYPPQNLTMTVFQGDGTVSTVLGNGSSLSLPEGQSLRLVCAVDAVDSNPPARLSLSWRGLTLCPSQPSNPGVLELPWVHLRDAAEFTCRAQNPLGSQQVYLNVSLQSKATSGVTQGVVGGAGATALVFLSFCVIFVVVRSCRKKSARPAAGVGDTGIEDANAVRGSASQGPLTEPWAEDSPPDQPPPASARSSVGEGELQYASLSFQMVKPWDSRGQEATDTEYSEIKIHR
The next assay deals with Trypanosoma cruzi. In words: Trypanosoma cruzi phosphomannomutase and mannose-1-phosphate guanylyltransferase assay. The format is functional. As to conditions: 10 µM.
Assay [4] has as its target T2, Arginase-2, mitochondrial (Homo sapiens) (UniProt P78540).
T2 sequence (whole entry): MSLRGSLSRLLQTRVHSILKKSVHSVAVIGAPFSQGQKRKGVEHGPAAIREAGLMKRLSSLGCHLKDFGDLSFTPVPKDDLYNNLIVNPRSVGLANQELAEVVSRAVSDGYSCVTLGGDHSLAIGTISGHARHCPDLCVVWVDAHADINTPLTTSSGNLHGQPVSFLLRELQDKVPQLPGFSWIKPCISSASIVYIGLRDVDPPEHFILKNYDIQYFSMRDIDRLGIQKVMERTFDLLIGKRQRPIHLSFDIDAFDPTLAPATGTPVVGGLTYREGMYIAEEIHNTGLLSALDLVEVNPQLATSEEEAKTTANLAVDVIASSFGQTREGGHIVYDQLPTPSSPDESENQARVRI
The experiment in a line: in vitro enzyme assay to detect the production of urea directly proportional to the activity of Arginase II. Note: in the data most compounds retested in dose-response had high values. As to conditions: 33.3 µM. The format is functional.

In assay [5] the target is T3, Proteasome subunit beta (Trypanosoma cruzi) (UniProt O96673).
T3 sequence (whole entry): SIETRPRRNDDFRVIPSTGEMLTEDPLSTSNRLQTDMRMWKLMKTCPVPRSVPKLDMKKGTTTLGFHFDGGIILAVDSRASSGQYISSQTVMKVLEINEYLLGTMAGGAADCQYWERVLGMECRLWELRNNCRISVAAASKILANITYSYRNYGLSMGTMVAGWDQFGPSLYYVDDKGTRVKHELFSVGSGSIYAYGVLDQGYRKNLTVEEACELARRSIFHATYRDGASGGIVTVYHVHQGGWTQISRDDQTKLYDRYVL
In words: Trypanosoma cruzi proteasome chymotrypsin-like activity (TcProtChymo) assay. Note: in the data most compounds retested in dose-response had high values. The format is functional. The note with it: 9.37 µM.

The species named for the next assay is Homo sapiens. In words: To identify inhibition of the IFN signalling (Jak-Stat) pathway via expression of an eGFP reporter gene under the control of an IFN-stimulated response element (ISRE) containing MxA promoter. The format is functional. The note with it: 30 µM.
In assay [6] the target is T4, Tyrosyl-tRNA synthetase, putative (Trypanosoma cruzi (strain CL Brener)) (UniProt Q4DSP6).
T4 sequence (whole entry): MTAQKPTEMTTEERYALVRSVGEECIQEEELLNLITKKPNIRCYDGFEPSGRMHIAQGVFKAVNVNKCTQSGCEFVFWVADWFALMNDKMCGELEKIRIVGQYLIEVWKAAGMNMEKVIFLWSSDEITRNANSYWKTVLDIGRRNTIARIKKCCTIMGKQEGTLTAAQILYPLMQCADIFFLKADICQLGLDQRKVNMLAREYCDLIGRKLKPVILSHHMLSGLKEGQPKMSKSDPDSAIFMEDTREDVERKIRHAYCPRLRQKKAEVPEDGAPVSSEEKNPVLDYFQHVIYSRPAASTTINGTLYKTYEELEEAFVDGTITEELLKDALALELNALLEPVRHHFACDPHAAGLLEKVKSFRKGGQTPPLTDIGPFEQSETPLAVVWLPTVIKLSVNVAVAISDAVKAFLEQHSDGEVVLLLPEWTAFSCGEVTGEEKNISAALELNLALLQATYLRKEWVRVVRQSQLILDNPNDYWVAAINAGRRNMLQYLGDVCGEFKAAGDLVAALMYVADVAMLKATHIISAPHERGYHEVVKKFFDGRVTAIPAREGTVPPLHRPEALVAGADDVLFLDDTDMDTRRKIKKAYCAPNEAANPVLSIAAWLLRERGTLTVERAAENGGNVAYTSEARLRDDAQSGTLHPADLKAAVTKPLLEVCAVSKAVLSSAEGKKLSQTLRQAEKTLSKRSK
In words: Trypanosoma cruzi tyrosyl tRNA synthetase (TcYRS) _High Tyrosine SOP. Note: in the data most compounds retested in dose-response had high values. The format is functional. The note with it: 30 µM.

For assay [7], the target named is T4, Tyrosyl-tRNA synthetase, putative (Trypanosoma cruzi (strain CL Brener)). The experiment in a line: Trypanosoma cruzi tyrosyl tRNA synthetase (TcYRS) SOP. The format is functional. The note with it: 30 µM.
The target in assay [8] is Chromo domain-containing protein 1 (Saccharomyces cerevisiae (strain ATCC 204508 / S288c) (Baker's yeast)) (UniProt P32657). In words: ScCHD-1 Enzyme Inhibition Assay. Note: in the data most compounds retested in dose-response had high values. The format is functional. As to conditions: 30 µM.
Chain of Chromo domain-containing protein 1 (Saccharomyces cerevisiae (strain ATCC 204508 / S288c) (Baker's yeast)) (P32657 whole entry, the tested form may be a part): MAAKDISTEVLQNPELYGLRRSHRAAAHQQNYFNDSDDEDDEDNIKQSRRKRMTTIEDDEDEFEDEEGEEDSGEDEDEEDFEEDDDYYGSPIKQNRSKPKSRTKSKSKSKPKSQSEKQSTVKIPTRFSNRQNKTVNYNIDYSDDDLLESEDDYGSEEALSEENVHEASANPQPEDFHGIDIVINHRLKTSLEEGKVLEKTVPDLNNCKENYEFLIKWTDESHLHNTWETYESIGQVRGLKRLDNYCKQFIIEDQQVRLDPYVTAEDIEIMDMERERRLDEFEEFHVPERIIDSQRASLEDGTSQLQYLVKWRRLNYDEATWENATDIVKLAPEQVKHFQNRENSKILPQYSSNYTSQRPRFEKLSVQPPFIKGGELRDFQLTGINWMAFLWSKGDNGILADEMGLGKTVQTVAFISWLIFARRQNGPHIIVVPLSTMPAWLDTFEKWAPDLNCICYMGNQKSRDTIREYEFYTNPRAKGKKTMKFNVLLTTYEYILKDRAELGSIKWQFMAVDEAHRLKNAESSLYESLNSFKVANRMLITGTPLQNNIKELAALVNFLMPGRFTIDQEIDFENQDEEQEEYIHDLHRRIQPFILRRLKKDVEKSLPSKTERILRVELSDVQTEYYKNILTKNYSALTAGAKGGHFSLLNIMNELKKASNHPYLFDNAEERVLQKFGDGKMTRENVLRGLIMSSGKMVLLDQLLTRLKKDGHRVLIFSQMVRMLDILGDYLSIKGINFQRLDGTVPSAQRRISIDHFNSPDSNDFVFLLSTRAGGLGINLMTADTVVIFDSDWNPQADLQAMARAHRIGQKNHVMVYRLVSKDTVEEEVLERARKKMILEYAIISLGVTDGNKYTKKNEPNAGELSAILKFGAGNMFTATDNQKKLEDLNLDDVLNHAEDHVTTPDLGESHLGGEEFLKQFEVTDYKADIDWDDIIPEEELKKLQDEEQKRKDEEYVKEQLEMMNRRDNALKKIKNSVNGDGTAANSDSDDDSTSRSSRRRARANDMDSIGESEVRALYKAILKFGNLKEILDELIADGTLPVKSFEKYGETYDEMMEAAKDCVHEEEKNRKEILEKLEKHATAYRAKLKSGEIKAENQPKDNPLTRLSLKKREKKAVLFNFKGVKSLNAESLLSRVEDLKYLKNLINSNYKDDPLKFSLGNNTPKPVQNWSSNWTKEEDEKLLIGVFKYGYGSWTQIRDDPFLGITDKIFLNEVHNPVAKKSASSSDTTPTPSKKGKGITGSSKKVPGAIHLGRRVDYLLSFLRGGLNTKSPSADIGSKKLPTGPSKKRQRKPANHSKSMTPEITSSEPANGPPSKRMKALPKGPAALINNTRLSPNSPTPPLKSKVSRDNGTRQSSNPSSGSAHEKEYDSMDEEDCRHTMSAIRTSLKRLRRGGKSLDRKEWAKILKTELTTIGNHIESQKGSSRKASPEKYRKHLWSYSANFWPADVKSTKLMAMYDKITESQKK

For some assays here: Results with a measured potency or affinity are listed apart.

Chain of Protein translocase subunit SecA (Escherichia coli (strain K12)) (P10408 whole entry): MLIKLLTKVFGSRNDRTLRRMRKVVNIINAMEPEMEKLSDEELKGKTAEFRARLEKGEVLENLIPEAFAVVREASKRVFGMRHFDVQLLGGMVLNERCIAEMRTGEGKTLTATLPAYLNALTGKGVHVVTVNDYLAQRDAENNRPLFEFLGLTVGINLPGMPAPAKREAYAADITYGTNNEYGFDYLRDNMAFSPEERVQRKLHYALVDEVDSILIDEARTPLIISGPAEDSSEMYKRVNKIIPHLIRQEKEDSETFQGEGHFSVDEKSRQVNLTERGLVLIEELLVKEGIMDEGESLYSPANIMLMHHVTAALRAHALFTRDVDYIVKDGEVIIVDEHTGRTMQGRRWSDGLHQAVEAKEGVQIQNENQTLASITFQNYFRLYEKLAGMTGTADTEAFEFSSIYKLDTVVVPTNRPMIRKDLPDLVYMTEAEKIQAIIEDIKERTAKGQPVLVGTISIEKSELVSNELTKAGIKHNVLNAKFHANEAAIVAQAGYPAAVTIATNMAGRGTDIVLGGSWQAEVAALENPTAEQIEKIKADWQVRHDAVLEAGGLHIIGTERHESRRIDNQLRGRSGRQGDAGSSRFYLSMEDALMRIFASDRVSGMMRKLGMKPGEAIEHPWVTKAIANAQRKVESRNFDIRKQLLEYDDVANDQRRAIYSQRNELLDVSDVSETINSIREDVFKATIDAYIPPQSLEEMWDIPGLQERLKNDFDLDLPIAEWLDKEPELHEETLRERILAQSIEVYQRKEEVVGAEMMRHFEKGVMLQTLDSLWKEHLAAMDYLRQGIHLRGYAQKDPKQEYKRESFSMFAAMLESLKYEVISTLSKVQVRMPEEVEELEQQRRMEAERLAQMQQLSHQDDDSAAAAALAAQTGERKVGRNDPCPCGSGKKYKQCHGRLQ

Take `CN(C)c1ncccc1CNS(=O)(=O)c1ccccc1F`: the Percent Effect in [1] was -0.976%; in [2] it was 15.6%; in assay [3] it was -3.68%; in the assay with Trypanosoma cruzi it was -3.17%; in assay [4] it was 2.66%; in assay [5], 13.3%. Also, the Percent Effect in the assay filed under Homo sapiens is 19.8%; in assay [6], 4.9%; in assay [7] it was 11.8%; in [8] it was -9.97%.

In the case of `CCn1cc2c(n1)C(COC)CN(Cc1ccccn1)C2` (stereo not given), the Percent Effect was -4.98% in assay [1]; 9.09% in assay [2]; -6.05% in assay [3]; -2.43% with Trypanosoma cruzi; -2.43% in [4]; 16.7% in [5]. In addition, the Percent Effect in the assay listed under Homo sapiens is 34.2%; in assay [6], 2.63%; in assay [7] it was 7.69%; in assay [8] it was -3.98%.

On to `CN(Cc1nc2c(cnn2C)c(=O)[nH]1)Cc1ccc(F)cc1F`, for which the Percent Effect in [1] was -0.314%; in assay [2], 20.5%; in [3] it was -17.8%; in the assay on Trypanosoma cruzi it was 2.72%; in assay [4], -2.05%; in [5], 16.8%. The Percent Effect was 3.63% in the assay filed under Homo sapiens, 7.18% in assay [6], 25.3% in [7] and -5.98% in assay [8].

For `CS(=O)(=O)NCC1CCCN(C(=O)COc2ccc(F)cc2)C1` (stereo not given), the Percent Effect in assay [1] is -1.75%; in assay [2], 10.3%; in assay [3], -7.96%; with Trypanosoma cruzi, 9.86%; in assay [4], 1.23%; in assay [5], 3.5%. For the same compound, the Percent Effect in the assay filed under Homo sapiens is 12.5%; in [6], 4.31%; in assay [7] it was -146%; in assay [8], -6.15%.

In the case of `O=C(NCc1cc[nH]n1)NCC(O)COc1cccc(F)c1` (stereo not given), the Percent Effect in [1] is -1.6%; in [2] it was 10.7%; in assay [3] it was -6.96%; with Trypanosoma cruzi, -7.03%; in [4] it was -7.98%; in [5], 8.74%. Moreover, the Percent Effect in the assay filed under Homo sapiens was 12.9%; in [6], -2.63%; in assay [7], 0%; in [8], -6.87%.

`CCc1nc(CN2CCCN(C(=O)COCC3CC3)CC2)cs1`: the Percent Effect in assay [1] is -1.44%; in assay [2] it was 12.8%; in assay [3] it was -6.97%; in the assay with Trypanosoma cruzi, -0.282%; in [4], 0.82%; in assay [5], 9.64%. The Percent Effect in the assay listed under Homo sapiens is 6.06%; in [6] it was 11%; in assay [7] it was 22.9%; in assay [8], -6.08%.

Turning to `CC(C)C(NC(=O)Cn1ccc(=O)n(C)c1=O)c1ccc(F)cc1` (stereo not given), the Percent Effect was 1.48% in assay [1]; 18.2% in assay [2]; -2.41% in assay [3]; -7.09% in the assay with Trypanosoma cruzi; 5.53% in [4]; 7.19% in assay [5]. Besides, the Percent Effect in the assay filed under Homo sapiens is 22.3%; in assay [6], 6.86%; in assay [7] it was 18.8%; in [8], -8.33%.

For `Cc1cnn(CC2CN(CC(=O)N3CCc4ccccc43)CCO2)c1` (stereo not given), the Percent Effect in assay [1] is -4.43%; in assay [2], 8%; in [3] it was 4.38%; in the assay on Trypanosoma cruzi it was -0.803%; in assay [4] it was 3.55%; in assay [5], 3.48%. For the same compound, the Percent Effect was 6.22% in the assay listed under Homo sapiens, 4.74% in [6], -5.13% in assay [7] and -9.1% in assay [8].

With `CCc1nc(C2CCCN2C(=O)c2ccc3c(c2)nnn3CC)no1` (stereo not given), the Percent Effect is -3.49% in [1]; 0% in assay [2]; 5.14% in [3]; -1.41% in the assay on Trypanosoma cruzi; 0% in assay [4]; 3.99% in assay [5]. Besides, the Percent Effect was 11.6% in the assay filed under Homo sapiens, 2.63% in [6], 0% in assay [7] and -12.3% in assay [8].

As to `Cc1c(F)cc(C(=O)O)cc1S(=O)(=O)Nc1cccc(C(F)F)c1`, the Percent Effect is -2.31% in assay [1]; -2.56% in [2]; 2.65% in assay [3]; 1.03% with Trypanosoma cruzi; 0.41% in assay [4]; 6.23% in assay [5]. For the same compound, the Percent Effect in the assay listed under Homo sapiens is 11.6%; in assay [6] it was -1.44%; in assay [7], -3.61%; in assay [8] it was -0.222%.

Regarding `OC(CNCCn1cccn1)c1ccc(F)c(F)c1` (stereo not given), the Percent Effect in assay [1] was 1.48%; in [2] it was 16%; in [3], -2.24%; with Trypanosoma cruzi it was 2.81%; in [4], 1.33%; in assay [5] it was 19.8%. Also, the Percent Effect in the assay filed under Homo sapiens was 18.7%; in assay [6] it was 4.74%; in assay [7], 12.8%; in assay [8] it was -8.38%.

Turning to `CC(=O)N1CCCn2nc(CNS(=O)(=O)N3CCCCCC3)cc2C1`, the Percent Effect in assay [1] is -5.72%; in [2] it was 0%; in assay [3], 0.997%; in the assay with Trypanosoma cruzi it was -2.81%; in assay [4] it was 1.75%; in [5], 11.6%. The Percent Effect in the assay filed under Homo sapiens was determined as 4.54%; in assay [6], 2.66%; in assay [7], 9.76%; in [8], 2.81%.

Consider `Cc1nn2cccnc2c1C(=O)N1CCCC(n2ccnc2)C1` (stereo not given), for which the Percent Effect is 0.231% in [1]; 13.3% in assay [2]; -7.92% in assay [3]; -2.21% with Trypanosoma cruzi; 0% in assay [4]; 8.23% in assay [5]. Besides, the Percent Effect in the assay filed under Homo sapiens was 2.09%; in assay [6] it was 3.68%; in assay [7] it was 12.8%; in assay [8], -11.1%.

For the compound `O=C(c1cc(C2CC2)on1)N1CCCC(n2cncn2)C1` (stereo not given), the Percent Effect in assay [1] is -3.26%; in assay [2] it was 15.4%; in assay [3], -20%; in the assay with Trypanosoma cruzi it was 9.48%; in assay [4] it was -0.82%; in assay [5] it was 20.7%. Besides, the Percent Effect in the assay listed under Homo sapiens worked out at 15.6%; in assay [6], 4.31%; in assay [7], 22.9%; in [8] it was 30.2%.
